# Over roughly 1,000 compounds, “thermal shift dTm” has its median near 0.19; the highest 2% begin near 1.7. The sample as a whole holds a higher share of the highest values than the screen did. Calls of active or inactive are those of the source.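 How the source made its calls: active means mean rise in melting temperature of at least 1 degC over same-plate control wells; inactive means below that, where a call was filed.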
# Molecular target: Sulfhydryl oxidase 1 (Homo sapiens) (UniProt O00391)
# Assay: QSOX1 binders by thermal stabilization, confirmation, QSOX1 inhibitor project, biophysical, protein thermal shift, single concentration (AID 1347422);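 further: dTm is compound Tm minus mean Tm of DMSO-only wells on that plate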
# Details: recombinant hQSOX1 thermal shift, Sypro Orange, at 25 µM, stronger effect = higher value
# Sulfhydryl oxidase 1 (Homo sapiens), sequence (O00391 whole entry, looked up): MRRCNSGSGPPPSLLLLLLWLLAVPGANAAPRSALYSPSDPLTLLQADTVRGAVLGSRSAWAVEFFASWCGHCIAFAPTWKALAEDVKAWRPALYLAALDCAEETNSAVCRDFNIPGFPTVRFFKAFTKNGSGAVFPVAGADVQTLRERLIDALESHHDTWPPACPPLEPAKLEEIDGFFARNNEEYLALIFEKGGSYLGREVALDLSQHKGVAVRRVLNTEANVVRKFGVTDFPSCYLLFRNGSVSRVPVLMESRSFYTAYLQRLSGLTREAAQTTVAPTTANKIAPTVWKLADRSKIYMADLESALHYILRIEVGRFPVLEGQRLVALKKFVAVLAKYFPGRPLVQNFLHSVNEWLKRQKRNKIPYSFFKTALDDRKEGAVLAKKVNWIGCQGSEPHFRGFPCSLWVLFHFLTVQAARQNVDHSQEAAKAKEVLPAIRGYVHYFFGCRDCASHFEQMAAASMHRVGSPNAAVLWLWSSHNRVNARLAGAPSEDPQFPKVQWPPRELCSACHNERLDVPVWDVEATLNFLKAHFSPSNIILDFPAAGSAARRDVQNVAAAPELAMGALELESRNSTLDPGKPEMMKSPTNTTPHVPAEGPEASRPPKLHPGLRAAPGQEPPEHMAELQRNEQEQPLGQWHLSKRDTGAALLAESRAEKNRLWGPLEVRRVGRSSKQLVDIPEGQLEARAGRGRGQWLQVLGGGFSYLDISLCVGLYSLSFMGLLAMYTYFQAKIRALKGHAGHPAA
row,Compound,thermal shift dTm
1,CCOc1ccc(NC(=O)c2ccc(-c3csc(C)n3)cc2)cc1,0.15 °C
2,CSc1cccc(NC(=O)NCc2ccccn2)c1,0.18 °C
3,Cc1nc(-c2cccc(NC(=O)c3cccc(F)c3)c2)cs1,3.41 °C (active)
4,O=C(Nc1nccs1)c1ccccc1OCc1ccccc1,0.37 °C
5,Cc1ccc(/C=C/C(=O)NCC(C)NC(=O)/C=C/c2ccc(C)cc2)cc1 (centres undefined),0.45 °C
6,COc1cc(/C=N/O)cc(Br)c1OCc1ccccc1F,0.16 °C
7,Cc1ccc(Nc2nc(C3CC(CC(C)C)C(=O)O3)cs2)cc1 (centres undefined),-0.09 °C (inactive)
8,O=C(CCSc1nc2sc3c(c2c(=O)[nH]1)CCCC3)Nc1ccccc1,0.02 °C
9,O=C(COc1ccc(Cl)cc1)NCCSCc1ccc(Cl)c(Cl)c1,0.11 °C
10,COc1cccc(C(=O)NCCc2c[nH]c3ccc(C)cc23)c1,0.07 °C
11,O=S(=O)(NCCSC1CCCCC1)c1ccc(Cl)cc1,0.11 °C
12,COc1ccc(-c2c(-c3ccc(OC)c(C)c3O)n[nH]c2C(F)(F)F)cc1,0.76 °C
13,COc1ccc(NC(=O)c2ccoc2)cc1Cl,0.23 °C
14,C=CCN1C(=O)C(c2c(C)[nH]c3ccccc23)(c2c(C)[nH]c3ccccc23)c2ccccc21,1.05 °C (active)
15,O=c1c2ccccc2ncn1CCCOc1ccc2ccccc2c1Br,0.11 °C
16,Cc1cc2ncn(CCCOc3ccc(Cl)cc3)c2cc1C,0.11 °C
17,CCc1nc2sc(C(=O)c3ccccc3)c(N)c2c2c1CCCC2,0.11 °C
18,Cc1ccc(-c2cn(S(=O)(=O)c3cccc4nsnc34)nc2N)cc1,0.1 °C
19,CC(NC(=O)c1ccc(-c2cc(Cl)ccc2Cl)o1)c1ccccc1 (centres undefined),0.07 °C
20,O=S(=O)(NCCC1=CCCCC1)c1ccc(Cl)s1,0.17 °C
21,CCCn1c(=O)[nH]c(=O)c2c(-c3cccc4ccccc34)ccnc21,0.25 °C
22,CCc1ccc(NC(=O)Nc2cc(F)ccc2F)cc1,-15.7 °C (inactive)

row,Compound,thermal shift dTm
1,COc1ccc(-c2nc(-c3cccs3)c(-c3cccs3)[nH]2)cc1,0.25 °C
2,Cc1ccc(-c2noc(CNC(=O)C34CC5CC(CC(C5)C3)C4)n2)cc1,0.16 °C
3,CC(NS(=O)(=O)c1ccc(Cl)cc1)C1C2CC3CC(C2)CC1C3 (centres undefined),0.05 °C
4,CCN(CC)c1ccc2cc(-c3nc4ccccc4o3)c(=O)oc2c1,0.15 °C
5,O=C(NCCO)Nc1ccc(Cl)c(Cl)c1,0 °C (inactive)
6,FC(F)(F)c1ccc(Cl)c(Nc2nnc(-c3ccncc3)s2)c1,0.77 °C
7,COc1ccc2[nH]cc(CCNC(=O)c3ccc(NC(C)=O)cc3)c2c1,1 °C (active)
8,COc1ccc(NC(=O)Nc2ccc(C)cc2C)cc1,0.05 °C
9,O=c1[nH]c(SCc2ccc(Cl)c(Cl)c2)nc2ccccc12,0.11 °C
10,O=C(Nc1nccs1)c1ccc(-c2cccc(Cl)c2Cl)o1,0.19 °C
11,CC(=O)Nc1ccc(NC(=O)c2cc3ccccc3o2)cc1,1.73 °C (active)
12,CCCc1cc(=O)[nH]c(SCC(=O)Nc2nc(-c3ccccc3)cs2)n1,1.07 °C (active)
13,O=C(Nc1ccccc1C(=O)O)c1cccc(S(=O)(=O)Nc2ccccc2)c1,1.23 °C (active)
14,Cc1nnc(NC(=O)c2ccc(NC(=O)c3ccco3)cc2)s1,0.7 °C
15,O=C(Nc1nc(-c2ccccc2)ns1)N1CCOc2ccc(Cl)cc2C1,0.23 °C
16,COc1ccc(Cl)cc1NC(=S)Nc1c(C)nn(Cc2c(F)cccc2Cl)c1C,0.81 °C
17,CCC(=O)c1ccc(OCC(=O)Nc2ccc(NC(C)=O)cc2)cc1,-0.03 °C (inactive)
18,O/N=C/c1cc(Cl)ccc1OCc1ccc(F)cc1,0.34 °C
19,CCC(c1ccc(OC)cc1)N(CC)C(=O)Nc1ccccc1 (centres undefined),0.14 °C
20,Cc1ccc(NC(=O)NCc2nc(-c3ccccc3Cl)no2)cc1,0.2 °C
21,COc1ccc(C(=O)Nc2ccc(Cl)c(C)n2)cc1Cl,1.85 °C (active)
22,O=C(Nc1cccc(Br)c1)C1C2C3CCC(C3)C12 (centres undefined),0.21 °C
